High-throughput results: PubChem BioAssay, Broad Institute
Pf Dd2 growth – inhibitors of Plasmodium falciparum Dd2 growth; P. falciparum Dd2 growth, SYBR Green, 72 h; stronger effect = lower value; activity change, % at 10 µM; 94,000 compounds, 2.3% hits; AID 1159554; in the data active = activity change below about -80%; inconclusive = no clear call, values can overlap the other calls
T cruzi growth – T. cruzi proliferation inhibition | T. cruzi beta-gal in NIH3T3, GalScreen luminescence, 90 h | inhibition, % at 8.34 µM | 77,000 compounds, 5.9% hits;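 active = mean inhibition above about 93%, with at least 55% of replicates each passing it, limit read from the data, passing the limit was not always enough; inconclusive = only one of those two conditions holds; inactive = neither condition holds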
C diff growth – C. difficile growth inhibition | Clostridium difficile clinical isolate growth, OD600, 24 h; stronger effect = lower value | growth activity, negative = inhibition, % at 16 µg/mL (by protocol) | 86,000 compounds, 0.25% hits;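 active = mean growth activity at or below -80% and every replicate also at or below -80%; inconclusive = mean at or below -80% but some replicate above -80%; inactive = mean growth activity above -80%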;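 note: 0% = DMSO wells and -100% = levofloxacin 16 µg/mL wells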
Active calls of the source: *; u = inconclusive; x = no result given; ! = not active in a repeat. Only some compounds are listed: those with a hit (about 6.7% of all), similar ones and a draw of the others.

SMILES	Pf Dd2 growth	T cruzi growth	C diff growth
C[C@H]1CN([C@@H](C)CO)C(=O)c2cccc(NC(=O)c3nc4ccccc4s3)c2O[C@@H]1CN(C)S(=O)(=O)c1ccc(F)cc1	-56.0	73.5	-6.3
C[C@H]1CN([C@@H](C)CO)C(=O)c2c(c3ccccc3n2C)-c2ccccc2CO[C@H]1CN(C)Cc1ccc(Oc2ccccc2)cc1	-83.5*	x	1.9
COc1ccc(NC(=O)N(C)C[C@H]2Oc3ncc(-c4cccnc4)cc3C(=O)N([C@H](C)CO)C[C@@H]2C)cc1	-82.9*	-51.0	-7.1
C[C@H]1CN([C@@H](C)CO)C(=O)c2c(c3ccccc3n2C)-c2ccccc2CO[C@H]1CN(C)C(=O)Nc1ccc(-c2ccccc2)cc1	-88.7*	x	2.4
Cc1ccc(S(=O)(=O)Nc2ccc3c(c2)C(=O)N([C@H](C)CO)C[C@H](C)[C@H](CN(C)Cc2ccc4c(c2)OCO4)OCCCC[C@H](C)O3)cc1	-76.2	62.5	9.5
O=S(=O)(c1ccc(F)cc1)N1C[C@@H]2[C@H](c3ccccc31)[C@@H](CO)N2Cc1ccc2c(c1)OCO2	-27.2	76.7	4.0
CCC(=O)N1CC[C@@H]2[C@@H](CO)N(C)c3ccc(-c4ccccc4F)cc3[C@@H]21	20.7	89.2	8.7
C[C@@H]1CN([C@H](C)CO)C(=O)c2cc(C3=CCCC3)cnc2O[C@@H]1CN(C)Cc1ccccc1	-17.1	7.7	4.1
CCC(=O)N1[C@H](CO)[C@H](c2ccc(C3=CCCCC3)cc2)[C@H]1CNCC1CCC1	-85.2*	x	9.8
O=C(C[C@@H]1C[C@H]2c3cc(NC(=O)NC4CCCC4)ccc3O[C@H]2[C@@H](CO)O1)NCc1ccc(-c2ccccc2)cc1	6.5	84.6	5.6
O=C(Nc1ccc(F)cc1)N[C@@H]1CC[C@H](CCNS(=O)(=O)c2cccc(Cl)c2)O[C@H]1CO	-0.7	14.7	-4.8
C[C@H](CO)N1C[C@H](C)[C@H](CN(C)Cc2ccc(C(=O)Nc3ccccc3N)cc2)Oc2ccc(NC(=O)Nc3ccc4c(c3)OCO4)cc2C1=O	-68.5	99.4	-1.9
C[C@H](O)C#Cc1ccc2c(c1)O[C@H](CN(C)Cc1ccncc1)[C@H](C)CN([C@H](C)CO)S2(=O)=O	-28.3	60.5	-1.0
Cc1noc(C)c1S(=O)(=O)Nc1ccc2c(c1)C(=O)N([C@@H](C)CO)C[C@H](C)[C@H](CN(C)S(=O)(=O)c1ccc(Cl)cc1)OCCCC[C@@H](C)O2	-72.9	91.0	0.3
CN1c2ccc(-c3ccc(F)cc3)cc2[C@H]2[C@H](CCN2C(=O)Nc2cc(F)ccc2F)[C@H]1CO	-8.3	15.2	55.7
COc1ccc(NC(=O)N(C)C[C@@H]2Oc3ccc(NC(=O)Nc4ccc(F)cc4)cc3CC(=O)N([C@@H](C)CO)C[C@@H]2C)cc1	-3.4	15.3	1.1
Cc1ccccc1S(=O)(=O)N(C)C[C@H]1OCc2ccccc2-c2c(n(C)c3ccccc23)C(=O)N([C@H](C)CO)C[C@H]1C	-83.7*	89.9	x
CN(C)CC(=O)Nc1ccc2c(c1)[C@H]1C[C@@H](CC(=O)NCC3CC3)O[C@H](CO)[C@H]1O2	6.5	-1.4	0.3
O=C(Nc1cccc(Cl)c1)N1C[C@@H]2[C@H](c3ccccc31)[C@@H](CO)N2C(=O)C1CCCC1	5.2	7.7	5.5
O=C(c1ccc2c(c1)OCO2)N1CCCCN2[C@@H](CO)[C@H](c3ccc(-c4ccccc4)cc3)[C@@H]2C1	5.4	54.3	5.4
C[C@H]1CCCCO[C@@H](CN(C)Cc2ccccc2)[C@@H](C)CN([C@@H](C)CO)C(=O)c2cc(NC(=O)Nc3ccc4c(c3)OCO4)ccc2O1	-85.7*	93.5	-3.2
C[C@@H]1CCCCO[C@H](CN(C)S(=O)(=O)c2ccc(F)cc2)[C@@H](C)CN([C@@H](C)CO)C(=O)c2cc(NC(=O)Cc3ccccc3)ccc2O1	-75.8	89.9	x
Cc1ccccc1S(=O)(=O)N(C)C[C@@H]1OCc2ccccc2-c2c(n(C)c3ccccc23)C(=O)N([C@@H](C)CO)C[C@@H]1C	-88.9*	83.1	x
COc1ccc(S(=O)(=O)N(C)C[C@@H]2Oc3c(NC(=O)Nc4c(C)noc4C)cccc3C(=O)N([C@H](C)CO)C[C@H]2C)cc1	-18.5	68.2	x
COc1ccc(S(=O)(=O)Nc2ccc3c(c2)C(=O)N([C@@H](C)CO)C[C@H](C)[C@@H](CN(C)Cc2ccc(Cl)c(Cl)c2)OCCCC[C@@H](C)O3)cc1	-91.1*	17.6	-5.1
SMILES	Pf Dd2 growth	T cruzi growth	C diff growth
O=C(Nc1ccccc1)N1CCCCN2[C@H](CO)[C@H](c3ccc(C#Cc4ccccc4)cc3)[C@H]2C1	-48.3	76.1	-101.2*
CO[C@@H](CN(C)C(=O)Nc1ccc(F)cc1)[C@@H](C)CN(Cc1ccccc1Cl)[C@H](C)CO	-34.9	7.3	x
C[C@@H]1CCCCO[C@H](CN(C)Cc2ccncc2)[C@H](C)CN([C@H](C)CO)C(=O)c2cc(NS(C)(=O)=O)ccc2O1	-2.0	7.7	-2.5
C[C@@H]1CN([C@@H](C)CO)C(=O)c2cccc(NC(=O)c3nc4ccccc4s3)c2O[C@@H]1CN(C)C(=O)Nc1cccc2ccccc12	-88.0*	40.7	x
O=S(=O)(c1ccccc1)N1C[C@@H]2N[C@H](C1)C2c1ccc(/C=C/c2ccccc2)cc1 (stereo partly specified)	-36.6	x	-96.3*!
O=C(Nc1ccc(C(F)(F)F)cc1)N1[C@@H]2CNC[C@H]1C2c1ccc(-c2cccnc2)cc1 (stereo partly specified)	10.3	x	-3.4
C[C@@H]1CCCCO[C@@H](CN(C)C(=O)c2ccncc2)[C@@H](C)CN([C@H](C)CO)C(=O)c2cc(NS(=O)(=O)c3ccc(F)cc3)ccc2O1	38.1	6.4	x
Cc1ccc(-c2cnc3c(c2)C(=O)N([C@H](C)CO)C[C@H](C)[C@H](CN(C)Cc2ccccc2F)O3)cc1	-28.0	92.5	12.9
O=C(C[C@@H]1CC[C@@H]2[C@H](COC[C@@H](O)CN2S(=O)(=O)c2cccc(F)c2)O1)Nc1ccc(-c2ccccc2)cc1	-16.7	94.8	12.5
C[C@@H]1CN([C@@H](C)CO)C(=O)c2cccc(NC(=O)c3nc4ccccc4s3)c2O[C@H]1CN(C)C(=O)Nc1ccc2c(c1)OCO2	-89.7*	48.7	x
O=C(C[C@@H]1CC[C@@H]2[C@H](COC[C@@H](O)CN2Cc2cc(F)ccc2F)O1)NCc1ccccc1	-6.5	-4.4	x
Cc1ccccc1S(=O)(=O)N1CCCCN2[C@H](CO)[C@H](c3ccc(-c4ccccc4)cc3)[C@H]2C1	-81.9*	66.4	33.6
CCCNC(=O)N1[C@H](C#N)[C@H](c2ccc(-c3ccccc3F)cc2)[C@@H]1CO	-86.8*	91.3	17.9
CN1c2ccc(Br)cc2[C@H]2[C@H](CCN2C(=O)c2cccc(F)c2)[C@@H]1CO	6.6	57.8	0.9
COc1ccc2c3c(n(C)c2c1)[C@@H](CO)N(C)CC31CCN(C(=O)Nc2c(C)noc2C)CC1	-14.8	x	4.6
CCNC(=O)C[C@@H]1CC[C@@H]2[C@H](COC[C@@H](O)CN2C(=O)Nc2ccc(C(F)(F)F)cc2)O1	16.1	-15.9	-94.0*!
